# According to the supplement of paper PMC12282887:
# ± gives the standard deviation of the averaged measurements.
# What was measured:
# Experiment in all cases: promoter activity interaction Z-score (Lux/OD deviation from empty-vector control); higher = stronger promoter induction by the compound
# [1] = test system: E. coli BW25113 acrABp lux reporter
# Procedure, shortened: (§1)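 Every compound was given at four 1:2 dilutions, in biological duplicates, to E. coli BW25113 carrying low-copy luxCDABE promoter reporters in wild-type or single-gene deletion backgrounds. Growth in 40 µl LB Lennox in 384-well plates at 37°C was followed by OD600 and luminescence readings every 30 min for 12 h, integrated over 0–8 h for wild type and 1–9 h for deletion strains, with wells below 10% of the median growth value excluded. Scores are Z-transformed residuals of growth-normalised luminescence fitted against a control.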
# [2] = test system: E. coli BW25113 marRABp lux reporter
# Procedure, shortened: as §1
# [3] = test system: E. coli BW25113 micFp lux reporter
# Procedure, shortened: as §1
# [4] = test system: E. coli BW25113 ompFp lux reporter
# Procedure, shortened: as §1
# [5] = test system: E. coli BW25113 robp lux reporter
# Procedure, shortened: as §1
# [6] = test system: E. coli BW25113 soxSp lux reporter
# Procedure, shortened: as §1
# [7] = test system: E. coli BW25113 tolCp lux reporter
# Procedure, shortened: as §1
# [8] = 24.6 µg/ml, genetic background: wild type
# [9] = 24.6 µg/ml, genetic background: ΔmarA
# [10] = 24.6 µg/ml, genetic background: Δrob
# [11] = 24.6 µg/ml, genetic background: ΔsoxS
# [12] = 49.3 µg/ml, genetic background: wild type
# [13] = 49.3 µg/ml, genetic background: ΔmarA
# [14] = 49.3 µg/ml, genetic background: Δrob
# [15] = 49.3 µg/ml, genetic background: ΔsoxS
# [16] = 98.6 µg/ml, genetic background: wild type
# [17] = 98.6 µg/ml, genetic background: ΔmarA
# [18] = 98.6 µg/ml, genetic background: Δrob
# [19] = 98.6 µg/ml, genetic background: ΔsoxS
# [20] = 197.1 µg/ml, genetic background: wild type
smiles,measurement,setting,value
CC[n+]1c(-c2ccccc2)c2cc(N)ccc2c2ccc(N)cc21 [Ethidiumbromide],promoter activity interaction Z-score,[1]; [8],0.326 ± 0.22
same,promoter activity interaction Z-score,[1]; [9],0.524 ± 0.7
same,promoter activity interaction Z-score,[1]; [10],0.354 ± 0.098
same,promoter activity interaction Z-score,[1]; [11],-0.0764 ± 0.31
same,promoter activity interaction Z-score,[1]; [12],0.808 ± 0.11
same,promoter activity interaction Z-score,[1]; [13],1.18 ± 0.92
same,promoter activity interaction Z-score,[1]; [14],0.756 ± 0.029
same,promoter activity interaction Z-score,[1]; [15],0.5305 ± 0.0051
same,promoter activity interaction Z-score,[1]; [16],1.2 ± 0.53
same,promoter activity interaction Z-score,[1]; [17],0.599 ± 1.3
same,promoter activity interaction Z-score,[1]; [18],0.819 ± 0.29
same,promoter activity interaction Z-score,[1]; [19],0.475 ± 0.05
same,promoter activity interaction Z-score,[2]; [8],0.958 ± 0.21
same,promoter activity interaction Z-score,[2]; [9],0.99 ± 0.055
same,promoter activity interaction Z-score,[2]; [10],0.804 ± 0.17
same,promoter activity interaction Z-score,[2]; [11],0.684 ± 0.19
same,promoter activity interaction Z-score,[2]; [12],1.32 ± 0.076
same,promoter activity interaction Z-score,[2]; [13],1.56 ± 0.57
same,promoter activity interaction Z-score,[2]; [14],1.1 ± 0.13
same,promoter activity interaction Z-score,[2]; [15],1.368 ± 0.0038
same,promoter activity interaction Z-score,[2]; [16],1.6 ± 0.43
same,promoter activity interaction Z-score,[2]; [17],1.57 ± 0.26
same,promoter activity interaction Z-score,[2]; [18],1.07 ± 0.073
same,promoter activity interaction Z-score,[2]; [19],1.15 ± 0.091
same,promoter activity interaction Z-score,[3]; [8],0.89 ± 0.25
same,promoter activity interaction Z-score,[3]; [9],0.0467 ± 0.069
same,promoter activity interaction Z-score,[3]; [10],0.437 ± 0.23
same,promoter activity interaction Z-score,[3]; [11],0.0133 ± 0.038
same,promoter activity interaction Z-score,[3]; [12],1.09 ± 0.86
same,promoter activity interaction Z-score,[3]; [13],0.0126 ± 0.13
same,promoter activity interaction Z-score,[3]; [14],0.436 ± 0.016
same,promoter activity interaction Z-score,[3]; [15],0.338 ± 0.11
same,promoter activity interaction Z-score,[3]; [16],0.763 ± 1.3
same,promoter activity interaction Z-score,[3]; [17],-0.124 ± 0.015
same,promoter activity interaction Z-score,[3]; [18],0.377 ± 0.036
same,promoter activity interaction Z-score,[3]; [19],-0.366 ± 0.13
same,promoter activity interaction Z-score,[3]; [20],1.24
same,promoter activity interaction Z-score,[4]; [8],0.291 ± 0.39
same,promoter activity interaction Z-score,[4]; [9],0.262 ± 0.15
same,promoter activity interaction Z-score,[4]; [10],0.428 ± 0.57
same,promoter activity interaction Z-score,[4]; [11],-0.386 ± 0.08
same,promoter activity interaction Z-score,[4]; [12],0.79 ± 0.52
same,promoter activity interaction Z-score,[4]; [13],0.776 ± 0.33
same,promoter activity interaction Z-score,[4]; [14],0.612 ± 0.19
same,promoter activity interaction Z-score,[4]; [15],0.772 ± 0.8
same,promoter activity interaction Z-score,[4]; [16],0.327 ± 1.1
same,promoter activity interaction Z-score,[4]; [17],0.808 ± 0.52
same,promoter activity interaction Z-score,[4]; [18],-0.58 ± 0.54
same,promoter activity interaction Z-score,[4]; [19],-0.257 ± 0.67
same,promoter activity interaction Z-score,[5]; [8],0.277 ± 0.67
same,promoter activity interaction Z-score,[5]; [9],0.595 ± 0.36
same,promoter activity interaction Z-score,[5]; [10],0.758 ± 0.77
same,promoter activity interaction Z-score,[5]; [11],1.25 ± 1.1
same,promoter activity interaction Z-score,[5]; [12],-0.152 ± 0.42
same,promoter activity interaction Z-score,[5]; [13],1.37 ± 0.033
same,promoter activity interaction Z-score,[5]; [14],-0.413 ± 0.32
same,promoter activity interaction Z-score,[5]; [15],0.804 ± 0.45
same,promoter activity interaction Z-score,[5]; [16],-0.356 ± 0.7
same,promoter activity interaction Z-score,[5]; [17],-0.204 ± 0.19
same,promoter activity interaction Z-score,[5]; [18],-1.46 ± 0.089
same,promoter activity interaction Z-score,[5]; [19],-0.959 ± 1.1
same,promoter activity interaction Z-score,[6]; [8],0.555 ± 0.028
same,promoter activity interaction Z-score,[6]; [9],0.911 ± 0.17
same,promoter activity interaction Z-score,[6]; [10],0.717 ± 0.25
same,promoter activity interaction Z-score,[6]; [11],1.38 ± 0.36
same,promoter activity interaction Z-score,[6]; [12],1.31 ± 0.084
same,promoter activity interaction Z-score,[6]; [13],1.5169 ± 0.00016
same,promoter activity interaction Z-score,[6]; [14],1.38 ± 0.24
same,promoter activity interaction Z-score,[6]; [15],2.47 ± 0.14
same,promoter activity interaction Z-score,[6]; [16],1.8 ± 0.019
same,promoter activity interaction Z-score,[6]; [17],2.07 ± 0.081
same,promoter activity interaction Z-score,[6]; [18],2.14 ± 0.22
same,promoter activity interaction Z-score,[6]; [19],3.77 ± 0.59
same,promoter activity interaction Z-score,[6]; [20],0.127 ± 0.036
same,promoter activity interaction Z-score,[7]; [8],-0.0407 ± 0.73
same,promoter activity interaction Z-score,[7]; [9],0.142 ± 0.75
same,promoter activity interaction Z-score,[7]; [10],-0.711 ± 0.15
same,promoter activity interaction Z-score,[7]; [11],0.75 ± 0.61
same,promoter activity interaction Z-score,[7]; [12],0.059 ± 0.45
same,promoter activity interaction Z-score,[7]; [13],0.836 ± 0.52
same,promoter activity interaction Z-score,[7]; [14],-0.973 ± 1
same,promoter activity interaction Z-score,[7]; [15],0.167 ± 0.58
same,promoter activity interaction Z-score,[7]; [16],0.025 ± 1.1
same,promoter activity interaction Z-score,[7]; [17],-0.192 ± 0.57
same,promoter activity interaction Z-score,[7]; [18],-0.394 ± 0.42
same,promoter activity interaction Z-score,[7]; [19],0.815 ± 0.81
same,promoter activity interaction Z-score,[7]; [20],-0.153 ± 0.69
same,promoter activity interaction Z-score,"[7]; 197.1 µg/ml, genetic background: ΔsoxS",-1.48 ± 0.4
